Records with an inconclusive call do not appear. A call without a number means that no potency is given here. Calls of active or inactive are those of the source. The call rests on the fitted dose curve.
Assay: qHTS assay for small molecule agonists of the p53 signaling pathway - cell viability (AID 651633);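 further: p53RE-bla HCT reporter cells with a stable beta-lactamase p53 reporter; nearly all actives have a fitted effect of over 30% in size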
Details: p53RE-bla HCT-116 viability, ATP luminescence, 16 h; series mostly up to 83.3 µM
Excerpt: National Center for Advancing Translational Sciences [NCATS]
NIH Chemical Genomics Center [NCGC]
U.S. Environmental Protection Agency [EPA]
National Institutes of Environmental Health Sciences [NIEHS]
National Toxicology Program [NTP]
U.S. Food and Drug Administration [FDA]
p53, a tumor suppressor protein, is activated following cellular insult, including DNA damage and other cellular stresses. The activation of p53 regulates cell fate by inducing DNA repair, cell cycle arrest, apoptosis, or cellular senescence. The activation of p53, therefore, is a good indicator of DNA damage and other cellular stresses. […] The activation of the reporter gene under culture conditions can be detected by fluorescence intensity. This cell line was used to screen the Tox21 compound library in a 1536-well plate format and to identify agonists that activate the p53 signaling pathway.
Tox21 Assay Protocol Summary:
The p53RE-bla cells were dispensed at 4,000 cells/5 ul/well in 1536-well black wall/clear bottom plates using a Multidrop dispenser. After the assay plates were incubated at a 37 C/5% CO2 incubator for 5 hours, 23 nL of compounds dissolved in DMSO, positive controls or DMSO only was transferred to the assay plate by a pin tool. The plates were incubated at 37 C for 16 hours. After 1 uL of LiveBLAzerTM B/G FRET substrate was added using a Flying Reagent Dispenser, the plates were incubated at room temperature for 2 hours, and fluorescence intensity was measured by an Envision plate reader.
For cell viability readout that measures cytotoxicity, 4 ul/well of CellTiter-Glo reagent was added into the assay plates using a Flying Reagent Dispenser. After 30 min incubation at room temperature, the luminescence intensity in the plates was measured using a ViewLux plate reader.

SMILES	Potency
CC/C=C\CCCCO	inactive
CC(C)COC(=O)C(C)C	inactive
Cn1cnc2c(=O)[nH]c(N)nc21	inactive
OCCN1C[C@H](O)[C@@H](O)[C@H](O)[C@H]1CO	inactive
CC(C)c1cccc(O)c1	inactive
CC(C)=CC(=O)O	inactive
CCCCNc1ccccc1	inactive
CCCCCCOC(=O)c1ccccc1O	inactive
Nc1[nH]c(=O)ncc1F	inactive
COc1cccc(Br)c1	inactive
CCCCCCOC(=O)CC(CC(=O)OCCCCCC)(OC(=O)CCC)C(=O)OCCCCCC	inactive
O=[N+]([O-])c1ccc(CCO)cc1	inactive
C=CCOCC(O)CS(=O)(=O)O (stereo not given)	inactive
CCN(CC)C(=O)c1ccc(O)c(OC)c1	inactive
CC(C)[N+](C)(C)CC(O)COc1cccc2ccccc12 (stereo not given)	inactive
C#CC(O)C(CC)CCCC (stereo not given)	inactive
CCCCCN(CCCCC)C(=O)C(CCC(=O)O)NC(=O)c1ccc(Cl)c(Cl)c1 (stereo not given)	inactive
C=C[Si](OC)(OC)OC	inactive
N#CCN(CC#N)CCN(CC#N)CC#N	inactive
[O-][N+](=Nc1ccccc1)c1ccccc1	inactive

SMILES	Potency
Nc1cc(N)cc(C(=O)O)c1	inactive
CSc1nc(NC2CC2)nc(NC(C)(C)C)n1	inactive
COC[C@H](c1ccc(C(F)(F)F)cc1)N1CCN(C2(C)CCN(C(=O)c3c(C)ncnc3C)CC2)C[C@H]1C	inactive
C=C(C)C(=O)NCCCN(C)C	inactive
CCCCCCCCCCCCCCCCCCOCC(O)CO (stereo not given)	inactive
CCCCCCCCC=O	inactive
CCCOc1ccccc1-c1nc2n[nH]nc2c(=O)[nH]1	inactive
CO[Si](OC)(OC)OC	inactive
Cc1ccc(N)cc1[N+](=O)[O-]	inactive
COc1cc(O)cc(O)c1	inactive
CC(C)(O)C(=O)c1ccc(OCCO)cc1	inactive
NC(=O)CCCCC1CCSS1 (stereo not given)	inactive
CC(=O)O[C@H](CC(=O)[O-])C[N+](C)(C)C	inactive
CC(C)CCCC(C)CCCC(C)CCCCC(C)CCCC(C)CCCC(C)C (stereo not given)	inactive
COC(=O)c1ccc(C(=O)OC)c(C(=O)OC)c1	inactive
Cc1nccn1CC1CCc2c(c3ccccc3n2C)C1=O (stereo not given)	inactive
CC(C)c1ccc2oc3nc(N)c(C(=O)O)cc3c(=O)c2c1	inactive
OCCCCCCO	inactive
Cc1ncc(CSSCc2cnc(C)c(O)c2CO)c(CO)c1O	inactive
Cn1ccc2cc3c(cc21)CCN3C(=O)Nc1cccnc1	inactive
